# Measurements: PubChem BioAssay AID624483 (NMMLSC, 2012)
# Among all 360,000 compounds or so, about 11,000 (3.1%) were called active. Another 2% or so got no clear call; they are omitted. Many of the other results were omitted from the sample, so actives are more common in it than they were. Unmarked numbers belong to inactive results. Rule as the data show it: active = fluorescence intensity above about 16000; inconclusive = no clear call, values can overlap the other calls; inactive = below that.
# Assay: compound fluorescence in toxin protease inhibitor counterscreen, primary screen, artefact control for toxin protease inhibitor project, biochemical, multiplex microsphere, HTS (AID 624483)
# Conditions: compound autofluorescence counterscreen, microsphere flow cytometry; hits give high values
row,SMILES,fluorescence intensity
1,O=C(COc1ccccc1Cl)N1N=C(c2cccs2)CC1c1ccco1 (stereo not drawn),3750
2,CC1C/C(=N/NC(=O)c2cccs2)CC(C)(C)C1 (stereo not drawn),23000 (active)
3,COc1ccc2c(CC(=O)NNC(=O)c3ccccc3F)coc2c1,2950
4,CCCCc1nc2ccc(F)cc2cc1C,6420
5,Cc1c(Cl)cccc1NC(=S)NCC(O)c1ccccc1 (stereo not drawn),2920
6,O=C(O)Cc1ccc(NC(=O)C2CCCCC2C(=O)O)cc1 (stereo not drawn),4130
7,COc1cccc(-c2cc3nc(NCCOc4ccccc4Cl)n(C)c(=O)c3s2)c1,3580
8,NC(=O)c1c(NC(=O)CSc2nnc(-c3ccco3)n2N)sc2c1CCCC2,2490
9,O=S1(=O)CC(N2CCC(Cc3ccccc3)CC2)CN1Cc1ccccc1 (stereo not drawn),6300
10,CC(NC(=O)c1ccco1)C(=O)Nc1nc(-c2ccccn2)cs1 (stereo not drawn),20700 (active)
11,CCC(Oc1ccccc1)C(=O)OCC(=O)Nc1c(C)nn(-c2ccccc2)c1C (stereo not drawn),3640
12,O=C(CSc1nnc(-c2cnccn2)n1Cc1ccco1)c1ccc(Cl)c(Cl)c1,9950
13,CS(=O)(=O)Nc1cccc(C2=NN(S(=O)(=O)c3ccccc3)C(c3cccs3)C2)c1 (stereo not drawn),8170
14,NC(Cc1ccccc1)c1csc(Nc2cc(Oc3ccccc3)ncn2)n1 (stereo not drawn),3760
15,CC(C)CCNC(=O)C(C)N(C(=O)Cn1nnc(-c2ccc(F)cc2)n1)C1CCCC1 (stereo not drawn),23500 (active)
16,O=S(=O)(NCc1ccccn1)c1ccc(Br)s1,18000 (active)
17,CCOC(=O)N1CCN(C(=O)Cc2ccc(-n3c(=S)[nH]c4ccccc4c3=O)cc2)CC1,10600
18,CC(=O)C1=C(C)NC(=O)NC1c1ccc2c(c1)OCO2 (stereo not drawn),4750
19,CCOC(=O)c1cnc(-n2nc(C)cc2C)nc1NNc1cc(C)nc(-c2ccccc2)n1,7400
20,CCc1nc2c(OCC(N)=O)cccn2c1N(C)C(=O)c1ccc(OC)cc1,3440
21,Cc1cc(C(=O)COc2ccc(Br)cc2F)c(C)n1C1CC1,4210

row,SMILES,fluorescence intensity
1,COC(=O)c1nc2n(n1)C(c1ccc([N+](=O)[O-])cc1)C(C(=O)Nc1ccc(Cl)cc1)=C(C)N2 (stereo not drawn),2390
2,O=C(c1cc2nc(-c3ccccc3)cc(-c3ccccc3)n2n1)N1CCC2(CC1)OCCO2,2800
3,Cc1ccc(NC2CCCN(C(=O)CCc3cn[nH]c3)C2)cc1C (stereo not drawn),4290
4,Cc1ccc(C)c(N2C(=O)CS/C2=N\NC(=O)c2ccccc2Cl)c1,9520
5,Cc1cc(C)cc(OCC(=O)Nc2ccc(S(=O)(=O)Nc3ccccn3)cc2)c1,2260
6,COc1ccc(C2=NOC(C(=O)NCc3ccco3)C2)cc1OC (stereo not drawn),21200 (active)
7,O=C(NCc1cccnc1)c1cc(C2CCCN(C(=O)CCCc3ccccc3)C2)on1 (stereo not drawn),3480
8,COC(=O)c1ccc(OCC(O)CN(CCO)CC(O)Cn2ccc3ccccc32)cc1 (stereo not drawn),2540
9,Cc1cccc(CNC(=O)c2sc(=O)n(Cc3ccccc3C)c2C)c1,4210
10,CCOC(=O)c1nnn(-c2nonc2OC)c1-c1ccccc1,20500 (active)
11,Cc1nc(Nc2ccc(S(=O)(=O)N3CCCC3)cc2)c2nnn(Cc3ccccc3)c2n1,2010
12,COc1cccc(-c2cc(NC(C)=O)c3ncc(-c4cccc(C(C)=O)c4)n3c2)c1,3560
13,CCCCc1c(O)nc2n(c1=O)CCS2,22100 (active)
14,O=C(CN1CCN(c2ccccn2)CC1)NC1CCCCC1,5140
15,CCNC(=O)N1CCN(S(=O)(=O)c2ccc3c(c2)OCCCO3)CC1,5340
16,CSc1ncccc1C(=O)Nc1cccc(S(=O)(=O)N2CCOCC2)c1,4320
17,Cn1c(=O)c(=O)n(C)c2cc(S(=O)(=O)NCCc3ccccc3)ccc21,21300 (active)
18,CC(=O)N(C1=NCCCS1)c1ccccc1F,24900 (active)
19,COc1ccccc1CC(=O)Nc1ccc(S(=O)(=O)N2CCCC2)cc1,4360
20,COc1ccc(OC)c(CNC(=O)C2CCCN(c3nc4ccccc4o3)C2)c1 (stereo not drawn),15800
21,COc1ccc(-c2nc(SCC(=O)N3CCCC3)n[nH]2)cc1,5340

row,SMILES,fluorescence intensity
1,O=c1c(-c2ccc(Cl)cc2)[n+]([O-])c2ccccc2n1OCc1nc2ccccc2[nH]1,4300
2,CC(C)c1cccc(C(C)C)c1Nc1cn[nH]c1,6170
3,CCCCNC(=O)Nc1c(C)cc(SC#N)cc1C,2550
4,CN(C)CCN1CCN(c2cc(-c3cccc(Cl)c3)nc3ccnn23)CC1,3570
5,CC(=O)Nc1cccc(OCC(=O)/C=C2\N(C)c3ccccc3C2(C)C)c1,3790
6,Cc1cccc(NC(=O)CSc2nnc(CCNC(=O)OC(C)(C)C)o2)c1C,3990
7,Cc1oc(-c2ccccc2F)nc1CS(=O)CC(=O)NCCN1CCCCC1C (stereo not drawn),5840
8,CCCC/C=C/c1cccc2nncn12,3130
9,COc1ccc(O)c(C=Nc2cc(C)on2)c1,22400 (active)
10,Cc1ccc(NC(=O)NC2CCCCC2)cc1S(=O)(=O)N1CCOCC1,3370
11,CC(=O)Nc1cccc(-c2cc(NC=O)c3ncc(-c4ccc(F)c(Cl)c4)n3c2)c1,4090
12,CC(C)(O)C1=C[N+](=O)CC=C1,6070
13,CN(C)C(=O)CSc1n[nH]c(-c2ccco2)n1,2630
14,Cc1ccc(NC(=O)c2oc(=O)c3ccccc3c2-c2ccccc2)c(C)c1,2070
15,O=C(COc1ccccc1F)Nc1nc(-c2ccccn2)cs1,3790
16,O=C(NCC(O)c1nc2ccccc2[nH]1)c1ccc(Br)cc1 (stereo not drawn),5430
17,NNc1nc2c(Cl)cccc2s1,6940
18,Cc1ccc(N(Cc2ccc(C(=O)Nc3ccccc3C(=O)NCc3ccco3)cc2)S(C)(=O)=O)cc1C,25100 (active)
19,COc1ccc(Nc2nc(-c3ccccc3)cs2)cc1,23300 (active)
20,O=C(/C=C/NNC(=O)c1cccc(Br)c1)c1ccccc1,3590
21,CCN(C(=O)CSc1nc(N)cc(=O)[nH]1)C1CCS(=O)(=O)C1 (stereo not drawn),3860
